Laboratory results as given in PubChem BioAssay (Tox21).
Records with an inconclusive call do not appear. Unmarked numbers belong to inactive results. Calls follow the shape of the dose curve; as a rule, active = well fitted cell-killing curve with a large enough effect in the repeat runs; inconclusive = weak or mixed curves, or effect the other way; inactive = flat fitted curve, though single readings scatter.

experiment: qHTS RealTime-Glo MT Cell Viability Assay in HEK293 cells - 8 hour (AID 1224887); conditions: RealTime-Glo luminescence; series mostly up to 76.8 µM; activity change, negative = cytotoxicity: at the top concentration; also: top concentration of the series differs between compounds; nearly all actives have a fitted effect of over 50% in size
Text: U.S. Tox21 Program National Center for Advancing Translational Sciences [NCATS] NIH Chemical Genomics Center [NCGC] U.S. Environmental Protection Agency [EPA] National Institutes of Environmental Health Sciences [NIEHS] National Toxicology Program [NTP] U.S. Food and Drug Administration [FDA] Tox21 Assay Overview: Measure of cell viability is critical in the cell-base assay. Analysis of cell viability is necessary for the characterization of cell responses to cytotoxic drugs and environmental stress. A RealTime-Glo MT Cell Viability Assay to monitor cell viability in real time of continues cell culture during 40 hours of compound treatment was used to screen Tox21 10K library compounds in Hek293 cells. The RealTime-Glo MT Cell Viability Assay is a nonlytic, homogeneous, bioluminescent method to measure cell viability in real time using a simple, plate-based method. The assay involves adding NanoLuc luciferase and a cell-permeant prosubstrate to cells in culture. Viable cells reduce the proprietary prosubstrate to generate a substrate for NanoLuc luciferase. This substrate diffuses from cells into the surrounding culture medium, where it is rapidly used by the NanoLuc Enzyme to produce a luminescent signal. The signal correlates with the number of viable cells, making the assay well suited for cytotoxicity studies.
Tox21 Assay Protocol Summary: The mixture of Hek293 cell suspension and reagents were dispensed at 600cells/6 ul/well in 1536-well tissue culture treated black solid bottom plates using a Multidrop dispenser. After the assay plates were incubated at a 37 C/5% CO2 incubator for 5 hours, 23 nL of compounds dissolved in DMSO, positive and negative controls was transferred to the assay plate by a pintool work station. The plates were incubated at 37 C for 40 hours. The luminescence intensity were measured at 0h, 8h, 16h, 24h, 32h and 40h time points using ViewLux plate reader during compound treatment.
% is scaled to controls: 0 for no effect and ±100 for the full control effect.

Row | Structure (SMILES) | activity change, negative = cytotoxicity
1 | CC(=O)O[Si](C)(OC(C)=O)OC(C)=O | 1.1%
2 | O=C(O)c1cc2ccccc2nc1C(=O)O | -9.48%
3 | C=C(C)C1CC=C(C)C(=O)C1 (stereo not given) | 1.87%
4 | CC1=NN(c2ccc(S(=O)(=O)O)cc2)C(=O)C1 | 3.88%
5 | O=C(Cl)c1ccccc1[N+](=O)[O-] | 7.12%
6 | Nc1nc(-c2ccccc2)c(Br)c(=O)[nH]1 | 0.892% [at 35.3 µM]
7 | ONc1ccccc1 | -18.7%
8 | CCCCCCCCCOC(=O)CCCCC(=O)OCCCCCCC | -10.3%
9 | CC(C)=CCC[C@@](C)(O)[C@H]1CC=C(C)CC1 | -0.0354% [at 35.3 µM]
10 | Cn1c(=O)c2[nH]c(Br)nc2n(C)c1=O | 22.1% [at 35.3 µM]
11 | C#CCN[C@@H]1CCc2ccccc21 | -2.4% [at 35.3 µM]
12 | CCCCSCCCC | 4.5%
13 | C[C@H]1[C@@H](c2ccccc2)NC(=O)N1C | 2.96%
14 | O=C(CN1CCNCC1)NC1CCCCC1 | -1.07% [at 35.3 µM]
15 | CC(C)CO | -3.32%
16 | CC(C)(C)NC[C@H](O)COc1cccc2c1CCCC2=O | -17% [at 35.3 µM]
17 | CC(=O)Nc1ccc(OC(=O)c2ccccc2OC(C)=O)cc1 | 2.54% [at 35.3 µM]
18 | CC(=O)OC1CCCCC1C(C)(C)C (stereo not given) | -2.68%
19 | Cc1cccc(Cl)c1 | -6.37%
20 | C/C=C(\C)C(=O)OCCc1ccccc1 | -4.37%

Row | Structure (SMILES) | activity change, negative = cytotoxicity
21 | Cc1ccc(N)cc1S(=O)(=O)O | -3.88%
22 | CC(C)NCC(O)c1ccc2ccccc2c1 (stereo not given) | -16.2% [at 35.3 µM]
23 | CC(Oc1cc(Cl)ccc1Cl)C(=O)O (stereo not given) | 3.98%
24 | OCCN1CCOCC1 | 1.51%
25 | C=CCCCCCCCCC(=O)OCCCC | 10.7%
26 | C/C=C(\C)C(C)=O | -2.02%
27 | [O-][n+]1cccc(/C(Cl)=N/OC[C@@H](O)CN2CCCCC2)c1 | 0.378% [at 35.3 µM]
28 | C[Si]1(C)O[Si](C)(C)O[Si](C)(C)O[Si](C)(C)O[Si](C)(C)O1 | 7.48%
29 | CCC[C@@H]1C[C@@H](C(=O)N[C@@H]([C@H]2O[C@H](SC)[C@H](O)[C@@H](O)[C@H]2O)[C@@H](C)O)N(C)C1 | 1.49% [at 35.3 µM]
30 | COc1ccc2c(c1)c1c3n2CCN(C)C3=NCC1 | 8.73% [at 35.3 µM]
31 | CCCC(CC)c1ccccc1 (stereo not given) | 20.3%
32 | CCNC(=O)NCc1cccc(Cl)c1 | -1.22% [at 35.3 µM]
33 | Cc1ccnc(N)c1 | -1.3%
34 | CCCCOCC(C)O (stereo not given) | 2.87%
35 | CC(=O)c1cc(C)oc1C | 0.526%
36 | O=C(O)CNC(=O)CNC(=O)CNC(=O)CSC(=O)c1ccccc1 | 4.76% [at 35.3 µM]
37 | CCn1cc(C(=O)O)c(=O)c2cnc(N3CCCC3)nc21 | 10.5% [at 6.97 µM]
38 | OC1(c2ccc(Cl)cc2)CCNCC1 | 9.63% [at 35.3 µM]
39 | CCCC(=O)OCCC(C)CCC=C(C)C (stereo not given) | 5.11%
40 | Fc1ccccc1 | 9.29%
